What was measured:
Experiment in all cases: DAPPL (digital affinity profiling via proximity ligation, sequencing); 10 mM Tris-HCl pH 7.5, 50 mM NaCl, 1 mM DTT, 4% glycerol, room temperature, 30 min; GST-TFs on glutathione beads, 16-mer random dsDNA library, 0.1% formaldehyde crosslink after washing; high values mean tight binding
FLI1 = molecular target: T1, FLI1 (Homo sapiens, UniProt Q01543 1-452); details: protein: recombinant; tags: N-terminal GST; dsDNA, one strand shown
T1 sequence: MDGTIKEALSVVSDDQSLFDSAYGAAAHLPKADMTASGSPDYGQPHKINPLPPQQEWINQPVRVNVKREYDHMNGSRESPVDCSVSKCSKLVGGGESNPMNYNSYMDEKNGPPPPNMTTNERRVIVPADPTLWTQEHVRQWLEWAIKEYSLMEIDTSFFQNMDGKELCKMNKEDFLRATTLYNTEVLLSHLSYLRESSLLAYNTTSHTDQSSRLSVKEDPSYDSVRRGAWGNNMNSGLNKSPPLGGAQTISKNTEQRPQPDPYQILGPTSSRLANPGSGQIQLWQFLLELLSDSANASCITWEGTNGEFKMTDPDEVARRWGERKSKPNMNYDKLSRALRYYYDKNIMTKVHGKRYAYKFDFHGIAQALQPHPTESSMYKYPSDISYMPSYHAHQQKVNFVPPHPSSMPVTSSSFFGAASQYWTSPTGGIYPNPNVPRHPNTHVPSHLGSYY
Method in brief: (§1)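 Human transcription factors carrying a GST fusion were produced in yeast, bound to glutathione beads, tagged with DNA barcodes and pooled together with a tag-only sample. Each pool was held with 200 nmole of a random double-stranded 16-mer DNA library in Tris/NaCl/DTT/glycerol buffer for 30 min at room temperature, then washed, crosslinked in 0.1% formaldehyde, proximity-ligated with BsaI/T4 ligase (1 h, 37 °C), PCR-amplified and sequenced on an Illumina NextSeq500. Binding signal is the read frequency of each hexamer for a given factor divided by its frequency in the tag-only sample.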

ELK1 = molecular target: T2, ELK1 (Homo sapiens, UniProt P19419 1-428); details: protein: recombinant; tags: N-terminal GST; dsDNA, one strand shown
T2 sequence: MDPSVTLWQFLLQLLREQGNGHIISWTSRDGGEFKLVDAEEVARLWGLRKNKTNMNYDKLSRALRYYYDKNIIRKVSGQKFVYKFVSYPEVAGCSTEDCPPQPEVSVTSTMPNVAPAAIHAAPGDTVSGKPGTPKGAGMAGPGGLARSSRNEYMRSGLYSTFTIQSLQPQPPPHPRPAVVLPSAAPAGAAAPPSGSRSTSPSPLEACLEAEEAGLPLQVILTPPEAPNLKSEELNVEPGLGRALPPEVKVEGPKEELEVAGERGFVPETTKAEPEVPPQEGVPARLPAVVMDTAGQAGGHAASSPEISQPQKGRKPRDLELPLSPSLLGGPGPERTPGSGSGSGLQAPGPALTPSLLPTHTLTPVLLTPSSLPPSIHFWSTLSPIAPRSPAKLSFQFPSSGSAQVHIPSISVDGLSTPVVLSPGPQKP
Method in brief: as §1

GABPA = molecular target: T3, GABPA (Homo sapiens, UniProt Q06546 1-454); details: protein: recombinant; tags: N-terminal GST; dsDNA, one strand shown
T3 sequence: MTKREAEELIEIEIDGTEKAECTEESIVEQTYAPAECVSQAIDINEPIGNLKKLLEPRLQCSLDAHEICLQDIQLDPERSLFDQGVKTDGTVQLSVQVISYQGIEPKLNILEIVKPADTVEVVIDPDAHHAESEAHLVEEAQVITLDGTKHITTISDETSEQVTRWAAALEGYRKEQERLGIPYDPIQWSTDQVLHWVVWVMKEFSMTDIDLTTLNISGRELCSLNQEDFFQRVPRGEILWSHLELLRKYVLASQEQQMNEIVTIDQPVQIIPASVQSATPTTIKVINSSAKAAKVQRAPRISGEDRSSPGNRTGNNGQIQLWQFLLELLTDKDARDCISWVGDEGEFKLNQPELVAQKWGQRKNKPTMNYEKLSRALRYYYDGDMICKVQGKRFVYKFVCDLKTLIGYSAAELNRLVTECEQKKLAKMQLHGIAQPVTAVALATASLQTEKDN
Method in brief: as §1

ERG = molecular target: T4, ERG (Homo sapiens, UniProt P11308 1-479); details: protein: recombinant; tags: N-terminal GST; dsDNA, one strand shown
T4 sequence: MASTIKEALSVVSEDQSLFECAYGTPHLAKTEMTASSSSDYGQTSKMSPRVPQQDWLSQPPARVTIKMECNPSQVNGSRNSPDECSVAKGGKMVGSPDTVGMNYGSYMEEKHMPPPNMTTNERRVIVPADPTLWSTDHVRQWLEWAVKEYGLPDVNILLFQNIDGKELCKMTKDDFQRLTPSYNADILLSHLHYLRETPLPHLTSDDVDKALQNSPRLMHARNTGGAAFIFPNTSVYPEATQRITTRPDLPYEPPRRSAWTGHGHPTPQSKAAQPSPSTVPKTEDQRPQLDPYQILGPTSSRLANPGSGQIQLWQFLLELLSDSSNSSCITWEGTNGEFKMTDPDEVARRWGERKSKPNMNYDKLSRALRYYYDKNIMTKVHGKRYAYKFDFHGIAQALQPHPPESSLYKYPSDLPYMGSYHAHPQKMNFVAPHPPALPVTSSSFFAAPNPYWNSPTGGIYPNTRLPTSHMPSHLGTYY
Method in brief: as §1

ELF1 = ELF1 (Homo sapiens, UniProt P32519 1-619); details: protein: recombinant; tags: N-terminal GST; dsDNA, one strand shown
Chain of ELF1 (P32519 whole entry): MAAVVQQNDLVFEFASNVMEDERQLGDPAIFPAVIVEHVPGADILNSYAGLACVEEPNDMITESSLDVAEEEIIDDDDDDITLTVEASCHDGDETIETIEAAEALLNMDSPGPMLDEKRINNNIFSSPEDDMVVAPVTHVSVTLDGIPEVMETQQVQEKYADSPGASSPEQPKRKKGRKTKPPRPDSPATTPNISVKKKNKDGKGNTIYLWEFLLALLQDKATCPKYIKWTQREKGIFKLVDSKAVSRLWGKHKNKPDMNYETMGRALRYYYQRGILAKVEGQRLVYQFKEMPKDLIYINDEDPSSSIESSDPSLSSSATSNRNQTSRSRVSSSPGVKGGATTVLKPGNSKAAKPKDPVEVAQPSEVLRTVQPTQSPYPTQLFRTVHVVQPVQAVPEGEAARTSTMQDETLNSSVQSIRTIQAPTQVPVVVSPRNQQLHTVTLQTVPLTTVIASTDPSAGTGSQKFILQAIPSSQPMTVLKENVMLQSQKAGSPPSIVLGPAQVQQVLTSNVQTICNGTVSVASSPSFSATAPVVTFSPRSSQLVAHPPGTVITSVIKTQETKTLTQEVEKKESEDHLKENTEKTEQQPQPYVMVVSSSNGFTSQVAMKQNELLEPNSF
Method in brief: as §1

EHF = molecular target: T5, EHF (Homo sapiens, UniProt Q9NZC4 1-300); details: protein: recombinant; tags: N-terminal GST; dsDNA, one strand shown
T5 sequence: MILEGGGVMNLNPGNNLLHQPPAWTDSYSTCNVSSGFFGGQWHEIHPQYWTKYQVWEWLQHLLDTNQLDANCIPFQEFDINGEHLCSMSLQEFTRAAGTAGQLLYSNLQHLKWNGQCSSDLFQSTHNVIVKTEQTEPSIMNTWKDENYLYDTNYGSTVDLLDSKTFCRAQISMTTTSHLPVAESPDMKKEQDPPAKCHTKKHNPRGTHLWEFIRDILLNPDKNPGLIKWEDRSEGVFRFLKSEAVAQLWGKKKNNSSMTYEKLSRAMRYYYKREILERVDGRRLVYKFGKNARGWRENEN
Method in brief: as §1

SPI1 = SPI1 (Homo sapiens, UniProt P17947 1-270); details: protein: recombinant; tags: N-terminal GST; dsDNA, one strand shown
Method in brief: as §1

SPIB = SPIB (Homo sapiens, UniProt Q01892 1-262); details: protein: recombinant; tags: N-terminal GST; dsDNA, one strand shown
Chain of SPIB (Q01892 whole entry): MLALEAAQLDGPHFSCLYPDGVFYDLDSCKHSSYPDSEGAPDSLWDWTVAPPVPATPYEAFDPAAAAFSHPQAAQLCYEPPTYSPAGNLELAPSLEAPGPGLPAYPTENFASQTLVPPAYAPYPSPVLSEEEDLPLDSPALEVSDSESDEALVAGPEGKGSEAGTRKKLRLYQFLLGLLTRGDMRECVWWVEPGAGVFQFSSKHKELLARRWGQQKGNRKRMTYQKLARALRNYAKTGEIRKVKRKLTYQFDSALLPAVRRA
Method in brief: as §1

ELK3 = molecular target: T6, ELK3 (Homo sapiens, UniProt P41970 1-407); details: protein: recombinant; tags: N-terminal GST; dsDNA, one strand shown
T6 sequence: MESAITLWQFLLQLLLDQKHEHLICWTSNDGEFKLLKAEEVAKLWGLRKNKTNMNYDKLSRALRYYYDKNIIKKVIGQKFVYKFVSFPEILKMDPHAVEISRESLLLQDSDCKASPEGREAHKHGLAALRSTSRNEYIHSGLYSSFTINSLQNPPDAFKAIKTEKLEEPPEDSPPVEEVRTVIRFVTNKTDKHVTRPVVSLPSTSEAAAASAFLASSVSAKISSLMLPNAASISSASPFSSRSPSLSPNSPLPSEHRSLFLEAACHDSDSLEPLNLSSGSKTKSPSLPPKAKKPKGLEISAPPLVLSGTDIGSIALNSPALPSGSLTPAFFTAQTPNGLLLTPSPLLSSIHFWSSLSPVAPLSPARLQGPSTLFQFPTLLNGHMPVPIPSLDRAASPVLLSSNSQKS
Method in brief: as §1

FEV = molecular target: T7, FEV (Homo sapiens, UniProt Q99581 1-238); details: protein: recombinant; tags: N-terminal GST; dsDNA, one strand shown
T7 sequence: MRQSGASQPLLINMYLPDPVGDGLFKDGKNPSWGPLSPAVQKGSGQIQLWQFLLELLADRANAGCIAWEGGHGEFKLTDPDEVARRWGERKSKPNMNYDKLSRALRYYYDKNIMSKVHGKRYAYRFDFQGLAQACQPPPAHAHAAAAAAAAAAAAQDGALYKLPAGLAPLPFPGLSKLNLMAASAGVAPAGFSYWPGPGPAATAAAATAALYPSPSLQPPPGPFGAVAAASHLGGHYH
Method in brief: as §1

ETV5 = ETV5 (Homo sapiens, UniProt P41161 1-510); details: protein: recombinant; tags: N-terminal GST; dsDNA, one strand shown
Chain of ETV5 (P41161 whole entry): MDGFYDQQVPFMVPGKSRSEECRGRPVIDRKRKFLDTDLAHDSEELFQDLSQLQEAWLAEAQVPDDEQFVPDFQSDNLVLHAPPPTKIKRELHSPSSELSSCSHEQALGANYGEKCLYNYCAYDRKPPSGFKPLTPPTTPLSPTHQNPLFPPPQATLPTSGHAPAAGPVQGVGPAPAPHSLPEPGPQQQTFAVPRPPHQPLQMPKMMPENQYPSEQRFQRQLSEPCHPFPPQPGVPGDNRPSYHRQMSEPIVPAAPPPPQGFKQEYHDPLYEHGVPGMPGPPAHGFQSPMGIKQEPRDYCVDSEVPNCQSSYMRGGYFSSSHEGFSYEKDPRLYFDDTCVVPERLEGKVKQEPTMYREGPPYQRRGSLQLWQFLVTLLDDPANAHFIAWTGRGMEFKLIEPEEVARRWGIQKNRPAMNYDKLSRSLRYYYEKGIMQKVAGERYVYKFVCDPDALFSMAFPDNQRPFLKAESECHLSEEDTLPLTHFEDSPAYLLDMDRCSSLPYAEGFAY
Method in brief: as §1

HSF1 = HSF1 (Homo sapiens, UniProt Q00613 1-529); details: protein: recombinant; tags: N-terminal GST; chain copies: 3; dsDNA, one strand shown
Chain of HSF1 (Q00613 whole entry): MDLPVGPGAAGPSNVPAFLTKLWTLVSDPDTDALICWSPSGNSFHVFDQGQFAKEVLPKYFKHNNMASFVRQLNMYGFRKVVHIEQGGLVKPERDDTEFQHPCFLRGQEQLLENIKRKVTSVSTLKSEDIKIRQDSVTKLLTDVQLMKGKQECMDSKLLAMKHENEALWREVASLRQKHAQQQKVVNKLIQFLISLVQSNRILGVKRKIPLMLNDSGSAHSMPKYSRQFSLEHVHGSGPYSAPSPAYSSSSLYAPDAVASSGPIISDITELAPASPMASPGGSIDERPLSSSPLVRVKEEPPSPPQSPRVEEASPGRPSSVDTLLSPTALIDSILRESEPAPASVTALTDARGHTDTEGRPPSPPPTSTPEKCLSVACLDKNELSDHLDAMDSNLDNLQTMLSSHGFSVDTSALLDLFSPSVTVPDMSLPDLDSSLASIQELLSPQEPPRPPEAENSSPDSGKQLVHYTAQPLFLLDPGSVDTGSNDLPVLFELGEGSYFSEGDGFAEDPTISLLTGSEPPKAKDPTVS
Method in brief: as §1

SPIC = molecular target: T8, SPIC (Homo sapiens, UniProt Q8N5J4 1-248); details: protein: recombinant; tags: N-terminal GST; dsDNA, one strand shown
T8 sequence: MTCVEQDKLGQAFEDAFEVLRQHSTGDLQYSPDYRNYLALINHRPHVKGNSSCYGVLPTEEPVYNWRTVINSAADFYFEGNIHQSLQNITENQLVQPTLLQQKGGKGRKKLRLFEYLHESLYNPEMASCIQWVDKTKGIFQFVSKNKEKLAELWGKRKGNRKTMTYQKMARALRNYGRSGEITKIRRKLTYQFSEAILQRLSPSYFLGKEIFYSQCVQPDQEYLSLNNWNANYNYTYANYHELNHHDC
Method in brief: as §1

ELF4 = ELF4 (Homo sapiens, UniProt Q99607 1-663); details: protein: recombinant; tags: N-terminal GST; dsDNA, one strand shown
Chain of ELF4 (Q99607 whole entry): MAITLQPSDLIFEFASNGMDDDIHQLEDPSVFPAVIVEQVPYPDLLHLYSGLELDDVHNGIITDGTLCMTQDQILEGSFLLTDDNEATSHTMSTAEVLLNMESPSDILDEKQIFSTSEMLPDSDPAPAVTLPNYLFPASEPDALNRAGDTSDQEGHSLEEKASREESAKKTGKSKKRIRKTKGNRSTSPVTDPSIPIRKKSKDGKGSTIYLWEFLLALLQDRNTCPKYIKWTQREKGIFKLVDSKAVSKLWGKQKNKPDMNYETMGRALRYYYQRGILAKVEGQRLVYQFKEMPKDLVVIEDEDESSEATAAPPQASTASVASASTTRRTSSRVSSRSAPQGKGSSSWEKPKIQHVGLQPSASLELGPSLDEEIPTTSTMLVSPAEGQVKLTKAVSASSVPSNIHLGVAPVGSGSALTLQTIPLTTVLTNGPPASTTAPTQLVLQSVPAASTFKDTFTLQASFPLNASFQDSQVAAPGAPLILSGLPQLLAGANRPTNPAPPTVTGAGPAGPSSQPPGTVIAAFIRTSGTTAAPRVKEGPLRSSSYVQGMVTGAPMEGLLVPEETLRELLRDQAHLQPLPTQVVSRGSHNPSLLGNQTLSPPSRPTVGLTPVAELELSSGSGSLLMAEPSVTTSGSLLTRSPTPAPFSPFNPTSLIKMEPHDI
Method in brief: as §1

ELK4 = molecular target: T9, ELK4 (Homo sapiens, UniProt P28324-2 1-405); details: protein: recombinant; tags: N-terminal GST; dsDNA, one strand shown
T9 sequence: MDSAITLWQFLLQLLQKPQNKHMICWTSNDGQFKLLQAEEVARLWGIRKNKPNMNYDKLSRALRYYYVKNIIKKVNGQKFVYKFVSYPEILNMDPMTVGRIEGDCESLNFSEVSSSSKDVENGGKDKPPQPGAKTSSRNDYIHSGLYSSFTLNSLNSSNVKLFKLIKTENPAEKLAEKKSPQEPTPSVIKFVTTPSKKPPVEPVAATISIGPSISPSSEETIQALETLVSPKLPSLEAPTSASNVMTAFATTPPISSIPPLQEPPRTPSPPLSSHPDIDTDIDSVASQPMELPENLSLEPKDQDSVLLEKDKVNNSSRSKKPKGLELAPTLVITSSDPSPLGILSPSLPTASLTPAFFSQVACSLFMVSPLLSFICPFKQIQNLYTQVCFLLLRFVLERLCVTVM
Method in brief: as §1

ETV2 = molecular target: T10, ETV2 (Homo sapiens, UniProt O00321 1-342); details: protein: recombinant; tags: N-terminal GST; dsDNA, one strand shown
T10 sequence: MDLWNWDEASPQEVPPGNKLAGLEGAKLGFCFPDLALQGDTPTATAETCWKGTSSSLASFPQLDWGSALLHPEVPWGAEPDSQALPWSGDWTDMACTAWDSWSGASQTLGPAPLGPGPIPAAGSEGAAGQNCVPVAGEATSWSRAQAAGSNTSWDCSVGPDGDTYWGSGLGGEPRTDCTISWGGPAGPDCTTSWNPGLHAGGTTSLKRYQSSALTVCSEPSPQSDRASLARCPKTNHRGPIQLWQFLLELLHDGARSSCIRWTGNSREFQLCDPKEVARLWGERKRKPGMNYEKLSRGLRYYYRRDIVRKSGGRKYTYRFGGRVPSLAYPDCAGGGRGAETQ
Method in brief: as §1

CRX = CRX (Homo sapiens, UniProt O43186 1-299); details: protein: recombinant; tags: N-terminal GST; dsDNA, one strand shown
Chain of CRX (O43186 whole entry): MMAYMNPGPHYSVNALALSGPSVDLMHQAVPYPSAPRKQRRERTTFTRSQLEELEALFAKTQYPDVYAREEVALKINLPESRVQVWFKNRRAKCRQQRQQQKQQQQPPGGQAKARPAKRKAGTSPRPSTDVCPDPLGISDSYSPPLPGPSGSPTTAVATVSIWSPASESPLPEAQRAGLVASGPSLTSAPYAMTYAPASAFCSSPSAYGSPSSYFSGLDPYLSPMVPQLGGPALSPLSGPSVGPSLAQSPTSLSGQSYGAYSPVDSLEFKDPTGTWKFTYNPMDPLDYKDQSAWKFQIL
Method in brief: as §1

ETV1 = ETV1 (Homo sapiens, UniProt P50549 1-477); details: protein: recombinant; tags: N-terminal GST; dsDNA, one strand shown
Chain of ETV1 (P50549 whole entry): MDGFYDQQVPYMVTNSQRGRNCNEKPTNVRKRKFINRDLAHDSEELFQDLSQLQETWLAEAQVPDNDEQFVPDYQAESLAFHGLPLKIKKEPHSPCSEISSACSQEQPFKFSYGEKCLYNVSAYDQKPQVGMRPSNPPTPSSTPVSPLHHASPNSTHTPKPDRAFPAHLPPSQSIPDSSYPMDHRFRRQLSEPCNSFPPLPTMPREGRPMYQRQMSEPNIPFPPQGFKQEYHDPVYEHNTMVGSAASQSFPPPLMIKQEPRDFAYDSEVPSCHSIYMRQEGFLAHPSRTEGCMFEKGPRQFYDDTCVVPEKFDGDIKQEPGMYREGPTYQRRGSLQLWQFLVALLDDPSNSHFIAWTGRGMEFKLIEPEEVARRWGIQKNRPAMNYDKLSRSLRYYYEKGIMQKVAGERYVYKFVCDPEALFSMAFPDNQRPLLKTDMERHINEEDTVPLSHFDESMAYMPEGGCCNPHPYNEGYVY
Method in brief: as §1

AAGCAC
binding signal (FLI1): 1.14 fold enrichment (6-mer frequency, TF over GST control) | binding signal (ELK1): 1.14 fold enrichment (6-mer frequency, TF over GST control) | binding signal (GABPA): 1.15 fold enrichment (6-mer frequency, TF over GST control) | binding signal (ERG): 1.19 fold enrichment (6-mer frequency, TF over GST control) | binding signal (ELF1): 1.18 fold enrichment (6-mer frequency, TF over GST control) | binding signal (EHF): 1.07 fold enrichment (6-mer frequency, TF over GST control) | binding signal (SPI1): 1.18 fold enrichment (6-mer frequency, TF over GST control) | binding signal (SPIB): 1.18 fold enrichment (6-mer frequency, TF over GST control) | binding signal (ELK3): 1.31 fold enrichment (6-mer frequency, TF over GST control) | binding signal (FEV): 1.23 fold enrichment (6-mer frequency, TF over GST control) | binding signal (ETV5): 1.12 fold enrichment (6-mer frequency, TF over GST control) | binding signal (HSF1): 1.04 fold enrichment (6-mer frequency, TF over GST control) | binding signal (SPIC): 1.09 fold enrichment (6-mer frequency, TF over GST control) | binding signal (ELF4): 1.2 fold enrichment (6-mer frequency, TF over GST control) | binding signal (ELK4): 1.12 fold enrichment (6-mer frequency, TF over GST control) | binding signal (ETV2): 1.22 fold enrichment (6-mer frequency, TF over GST control) | binding signal (CRX): 1.09 fold enrichment (6-mer frequency, TF over GST control) | binding signal (ETV1): 1.14 fold enrichment (6-mer frequency, TF over GST control)
